Bioassay records (PubChem)
BoNT-A LC inh2: BoNT/A light chain protease inhibitors, primary screen, biochemical, flow cytometry, MLPCN library. Botulinum neurotoxin type A light chain protease (Clostridium botulinum A str. ATCC 3502). multiplex microsphere protease substrate cleavage. inhibition, % at 10 µM. hit rate 0.17% among 360,000. AID 588499, 2011; further: plate controls were buffer without enzyme for full effect and enzyme alone for no effect
MazF activator: activators of E. coli MazEF toxin-antitoxin RNase, primary screen, biochemical, fluorescence, uHTS; activation, % at 20 µM; hit rate 0.32% among 350,000; Endoribonuclease toxin MazF (Escherichia coli (strain K12)), P0AE70; FAM/BHQ RNA-DNA oligo cleavage fluorescence, 5 h; in the data active means activation above about 50%
Target sequence (P0AE70 whole entry, looked up): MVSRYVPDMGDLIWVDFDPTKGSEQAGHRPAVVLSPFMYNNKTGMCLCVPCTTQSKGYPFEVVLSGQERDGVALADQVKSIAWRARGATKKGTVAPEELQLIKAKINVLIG
DUSP3 inh: VHR1 phosphatase inhibitors, primary screen, biochemical, absorbance, uHTS. recombinant VHR phosphatase, pNPP absorbance. hit rate 0.52% among 290,000. AID 1654, 2009. inhibition, % at 13.3 µM; in the data active means inhibition above about 50%
Target sequence (P51452 whole entry, looked up): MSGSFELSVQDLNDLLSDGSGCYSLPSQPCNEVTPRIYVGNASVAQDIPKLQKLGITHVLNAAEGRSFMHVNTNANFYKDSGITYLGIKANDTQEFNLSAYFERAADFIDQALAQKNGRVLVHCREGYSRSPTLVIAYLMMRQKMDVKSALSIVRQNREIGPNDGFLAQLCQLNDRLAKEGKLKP
BoNT-F LC inh: BoNT/F light chain protease inhibitors, primary screen, biochemical, flow cytometry, MLPCN library; AID 588497, 2011; hit rate 0.22% among 360,000; Multiplex microsphere protease cleavage assay; Botulinum neurotoxin type F light chain protease (Clostridium botulinum); inhibition, % at 10 µM; in the data active means inhibition above about 35%, passing the limit was not always enough; inconclusive means no clear call, values can overlap the other calls; further: plate controls were buffer without enzyme for full effect and enzyme alone for no effect
Anthrax LF inh2: Bacillus anthracis LF protease inhibitors, primary screen, biochemical, multiplex microsphere, MLPCN library; inhibition, % at 10 µM; Lethal factor (Bacillus anthracis), P15917; multiplex microsphere protease cleavage assay; AID 588501, 2011; hit rate 0.12% among 360,000; further: plate controls were buffer without enzyme for full effect and enzyme alone for no effect
Bead autofluor: compound fluorescence in toxin protease inhibitor counterscreen; AID 624483; fluorescence intensity (test concentration not listed); compound autofluorescence counterscreen, microsphere flow cytometry; stronger effect = higher value; hit rate 3.1% among 360,000; in the data active means fluorescence intensity above about 16000; inconclusive means no clear call, values can overlap the other calls
Numbers without * were called inactive; ? = inconclusive; · = not tested or not shown. An excerpt weighted towards active compounds, which were near 4% of everything screened. Unless noted, no stated cut-off is given here; in the data, active means inhibition above about 30%; inconclusive means no clear call, values can overlap the other calls; inactive means below that.

SMILES	BoNT-A LC inh2	MazF activator	DUSP3 inh	BoNT-F LC inh	Anthrax LF inh2	Bead autofluor
O=[N+]([O-])c1ccccc1CNC1CCCc2ccccc21 (stereo not given)	-2	-39	15	-8	-5	3290
CCCC(=O)Nc1ccc2oc(-c3ccncc3)nc2c1	0	6	32	-1	-2	16375*
O=C1c2cccc3c([N+](=O)[O-])ccc(c23)C(=O)N1c1nccs1	0	12	-2	-1	-2	23502*
CCCCCCn1c2c(c(=N)c3c1CCC3)CCC2	?	6	-17	2	-1	22477*
CC(C)(C)NC(=O)C1N(c2cccnc2)C(=O)C2C(C(=O)Nc3ccccc3)C3(C)C=CC21O3 (stereo not given)	-2	6	0	-9	-10	6968
O=C(Cc1cccs1)Nc1nc(-c2ccc(F)c(F)c2)cs1	3	4	12	-24	0	3305
O=C(Nc1cccc(Cl)c1)c1ccc(NCC2CCCO2)c([N+](=O)[O-])c1 (stereo not given)	0	67*	5	-7	-4	2085
Cc1oc(-c2ccccc2F)nc1CN1CCC(C(=O)NC2CCCCCCC2)CC1	1	0	8	2	-1	16243*
CCn1c(-c2cc3c(C(F)(F)F)nn(C)c3s2)n[nH]c1=S	-1	3	0	-5	-3	16651*
S=C(NN=C(C1CC1)C1CC1)Nc1ccccc1	-2	-1	40	-5	-3	17259*
CCn1nc(NC(=O)c2ccncc2)c2cc3ccc(C)cc3nc21	-3	-4	28	-3	1	20719*
COc1cc2c(cc1OC)C(C)N(C(=O)c1cccs1)CC2 (stereo not given)	0	-1	11	-4	-3	3748
Cc1cccc(NC(=O)C2CC(=O)OC23CCCCC3)c1 (stereo not given)	0	-8	4	5	1	4534
Cc1cc(C)n(-c2nc3ccccc3c(=O)n2OCC(N)=O)n1	0	-4	15	-1	-1	21858*
NC(=S)N=Nc1c(O)n(CCCl)c2ccc(Cl)cc12	0	6	-1	-6	-2	3823
NC(=S)Nc1ccc(F)cc1F	2	-16	12	?	12	3224
CCN(CCC(=O)O)c1ccccc1	0	-5	0	-3	0	3322
Nn1c(SCC(=O)Nc2ccccc2F)nc2ccccc2c1=O	?	14	-8	-2	0	16496*
CCn1c(SCC(O)c2ccccc2)nnc1-c1ccccc1 (stereo not given)	0	-3	-11	0	0	1928
CC1=CCn2c(=O)c3ccccc3c(=O)n2C1	0	6	14	-2	0	2526
CCOC(=O)[C@]12CCC=C1N(CCC1=CCCCC1)C(=O)[C@H](CC(=O)N1CCC(c3ccccc3)CC1)C2	-1	·	·	-1	-11	4263
CN(C(=O)CN1CCC(NC(=O)C2CCCCC2)CC1)C1CCCCC1	-2	9	13	-4	-3	23953*
Cc1ccccc1OCC(=O)N/N=C1\CCOc2c(C)cccc21	-1	39	8	0	0	20512*
Cc1ccccc1-n1cnc2cc(NCc3cccs3)ccc21	?	5	36	-8	-3	23047*
COC(=O)Cn1c(C)nc([N+](=O)[O-])c1Br	-1	2	6	-3	-8	4091
SMILES	BoNT-A LC inh2	MazF activator	DUSP3 inh	BoNT-F LC inh	Anthrax LF inh2	Bead autofluor
Cc1nc(C)c(C(=O)N(c2ccccc2F)C(C(=O)NCC2CCCO2)c2ccccc2)s1 (stereo not given)	-2	3	54*	-4	0	5711
Cc1ccc(S(=O)(=O)N2C(=O)CCC2C(N)=O)cc1 (stereo not given)	0	-19	18	4	0	3197
CCN(CC)C(=N)/C(C#N)=N/Nc1ccccc1	0	0	-8	1	1	6211
O=C(O)CN1C(=O)/C(=C/C=C/c2ccccc2)SC1=S	-1	3	19	-8	-1	3889
COc1ccccc1NC(=O)N(C)C[C@@H]1Oc2ncc(Br)cc2C(=O)N([C@H](C)CO)C[C@@H]1C	0	0	·	-5	-3	3658
O=C(CSc1nnnn1C1CCCCC1)N1c2ccccc2Sc2ccccc21	?	-2	2	5	-1	19588*
COc1ccccc1NC(=O)COc1ccc(-c2nn(C)c(=O)c3ccccc23)cc1	0	8	-20	-14	-1	3663
O=[N+]([O-])c1ccc(/C=N/n2c(CO)nc3ccccc32)s1	0	99*	48	-3	0	1958
CCCC(=O)Nc1ccc(C(=O)NCC2CCCO2)cc1 (stereo not given)	-2	-1	12	-1	1	24245*
CCOC(=O)c1oc2cc(OCC(N)=O)ccc2c(=O)c1-c1ccc(OC)c(OC)c1	-1	11	-5	-10	-3	11734
Cc1cc(C)n(-c2nc3ccccc3nc2N2CCCC2)n1	3	4	33	4	1	19617*
CN(C)C1C(=O)C(C(N)=O)=C(O)C2(O)C(=O)C3=C(O)c4c(O)cccc4C(C)(O)C3CC12 (stereo not given)	0	-8	6	-2	0	5665
COC(=O)C1=C(C)NC(=O)CC1c1ccc(C(=O)OC)cc1 (stereo not given)	0	10	0	1	2	2913
N#Cc1cccc(NC(=O)CSc2ccc3c4c(cccc24)C(=O)c2ccccc2-3)c1	44*	-352	-2	43*	28	7954
CCOc1ccc(-c2cc(C(=O)NCCCn3ccnc3)c3ccccc3n2)cc1	-1	11	37	-1	-4	4109
Cc1[nH]c2ccc(F)cc2c1CCN(Cc1ccncc1)C(=S)Nc1cccc(F)c1	-1	0	11	-8	-4	5976
CCOc1ccccc1OCC(=O)Nc1ccc(S(=O)(=O)Nc2nc(C)cc(C)n2)cc1	-2	-10	0	-3	-2	20817*
CN1C(=O)C(CC(=O)Nc2ccc(F)cc2)N(Cc2cccs2)C1=S (stereo not given)	-3	1	2	?	-8	3901
O=C(O)C1(c2ccccc2)CCN(S(=O)(=O)c2ccccc2)CC1	0	-4	-15	-4	-3	4504
CCN1C/C(=C/c2ccc(N3CCOCC3)cc2)C(=O)/C(=C/c2ccc(N3CCOCC3)cc2)C1	37*	-178	18	-8	22	4303
O=C(CSc1nnc(-c2ccc(O)cc2)n1Cc1ccco1)c1ccccc1	-1	-2	0	-5	2	3309
